Results as given in PubChem BioAssay (NCATS).
Records with an inconclusive call do not appear. Calls of active or inactive are those of the source. Unless noted, calls follow the shape of the dose curve; as a rule, active = well fitted curve in the direction sought with a large enough effect; inconclusive = small, poorly fitted or top-dose-only effect, or another doubt; inactive = no such curve, though single readings can be large; an effect the other way counts as inactive or inconclusive.

What was measured:
[1] = target: Glucocorticoid receptor (Homo sapiens) (UniProt P04150); test: GR-GFP Redistribution (AID 450;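 active = compounds whose dose series gives a full or clear partial fitted curve of increased nuclear translocation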; also: potency is read from the fitted curve at half-maximal effect); settings: U2OS GR-GFP nuclear translocation, laser cytometry, 2 h
[2] = target: Glucocorticoid receptor (Homo sapiens) (UniProt P04150); test: GR-EFC Redistribution (AID 451; calls by dose curve; also: potency is read from the fitted curve at half-maximal effect); settings: CHO-K1 GR-EFC translocation, beta-gal luminescence, 2 h
In short: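 Translocation of GR-ED fusion to nuclear EA restores b-gal, read by luminescence after 1 h room-temperature detection. Engineered CHO-K1 biosensor cells, 1,000/well, exposed 2 h at 37 C to titrations up to 46 uM final.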

[3] = target: Mitogen-activated protein kinase 10 (Mus musculus) (UniProt Q61831); test: JNK3 AlphaScreen Assay (AID 530; active = well fitted curve in either direction with a large enough effect, not every such curve was filed as active;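 also: kinase came from lysate of stimulated human HepG2 cells; signal reports phosphorylation of biotinylated GST-cJun 1-79 at Ser73 with 10 µM ATP; % is scaled to controls: 0 for no effect and ±100 for the full control effect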)
In short: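 Room-temperature AlphaScreen kinase assay; pre-activated HepG2 lysate as JNK3 source, biotin-GST-cJun(1-79) substrate, 10 uM ATP, compound 15 min preincubation.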

[4] = qHTS Assay for Lipid Storage Modulators (AID 1519; calls by dose curve; as to activity change, negative = inhibition: % is scaled to controls: 0 for no effect and ±100 for the full control effect); settings: Drosophila S3 cells, BODIPY lipid droplet/cell ratio, laser cytometry, cells loaded with oleic acid
In short: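 Cells seeded at 5,000 per well were treated with compounds over a concentration series and loaded with oleic acid (400 uM, as added). Lipid droplet fluorescence (488 nm excitation, 500-530 nm channel) was read by laser-scanning cytometry and normalized to 20 uM Triacsin C.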

[5] = target: Ubiquitin carboxyl-terminal hydrolase 1 (Homo sapiens) (UniProt O94782); test: Inhibitors of USP1/UAF1: Pilot qHTS (AID 504865);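 also: rhodamine fluorescence freed from ubiquitin-rhodamine substrate followed over time; top concentration of the series differs between compounds; % is scaled to controls: 0 for no effect and ±100 for the full control effect; nearly all actives have a fitted effect of over 35% in size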
In short: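 USP1/UAF1 complex at 1 nM preincubated 15 min at room temperature with compound, then Ub-Rho substrate added at 150 nM final. Fluorescence (480/540 nm) read kinetically in 50 mM HEPES pH 7.8, 0.5 mM EDTA, 1 mM TCEP, 0.1 mg/ml BSA, 0.01% Tween-20.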

[6] = target: DNA dC->dU-editing enzyme APOBEC-3G (Homo sapiens) (UniProt Q9HC16); test: qHTS for inhibitors of Vif-A3G interactions: Validation (AID 588379); also: 0% is about no effect
In short: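 HeLa cells stably expressing Vif and A3G-eYFP, 700 cells/well, incubated overnight at 37 deg C, then exposed to compound overnight at 37 deg C. Inhibition of Vif-mediated degradation read as increased yellow fluorescence (Ex 488/Em 500-530) by laser-scanning cytometry.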

[7] = Counterscreen qHTS for small molecule stabilizers of the endoplasmic reticulum resident proteome: GLuc-NoTag assay (AID 1508627);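 also: SH-SY5Y cells given compound then 100 nM thapsigargin to empty ER calcium; 0% = thapsigargin alone and -100% = DMSO vehicle control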
In short: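 Luminescence of Gaussia luciferase secreted into the medium (coelenterazine, 0.07x final, unlysed cells) was the read-out. Human SH-SY5Y neuroblastoma cells constitutively secreting untagged GLuc received compound for 19 h, then 100 nM thapsigargin for 4 h.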

[8] = Confirmatory qHTS for small molecule stabilizers of the endoplasmic reticulum resident proteome: Secreted ER Calcium Modulated Protein (SERCaMP) assay (AID 1508628);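 also: SH-SY5Y cells given compound 16 h then thapsigargin 100 nM for 4 h; % is scaled to controls: 0 for no effect and ±100 for the full control effect; nearly all actives have a fitted effect of over 40% in size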
In short: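 We seeded SH-SY5Y-GLuc-SERCaMP cells, added compounds (three concentrations in the primary run, eleven up to 76.6 uM in confirmation), incubated 16 h, depleted ER calcium with thapsigargin, and read luciferase 4 h later.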

[9] = Primary qHTS for small molecule stabilizers of the endoplasmic reticulum resident proteome: Secreted ER Calcium Modulated Protein (SERCaMP) assay (AID 1508630); also: % is scaled to controls: 0 for no effect and ±100 for the full control effect
In short: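 GLuc-SERCaMP-expressing SH-SY5Y cells, pretreated 16 h with compound, are challenged with thapsigargin to empty ER calcium stores; after 4 h, coelenterazine is added directly to the medium and luminescence is imaged.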

[10] = target: 3',5'-cyclic-AMP phosphodiesterase 4B (Homo sapiens) (UniProt Q07343); test: qHTS Assay for Inhibitors of PDE-IV (AID 607; active = well fitted activation curve with a large enough effect in the main read-out, with a control signal flat, not every such curve was filed as active; also: % of control where 0% means no effect)
In short: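 Live HEK293 cells with a modified cyclic nucleotide-gated (CNG) channel report intracellular cAMP via membrane-potential dye fluorescence (ex 535/em 590 nm). Endogenous PDE-IV was targeted. Compounds were tested at up to 22.9 uM final; RO 20-1724 100 uM served as control.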

[11] = target: Cytochrome P450 2D6 (Homo sapiens) (UniProt P10635); test: qHTS Assay for Inhibitors and Substrates of Cytochrome P450 2D6 (AID 891); also: potency is read from the fitted curve at half-maximal effect; nearly all actives have a fitted effect of over 60% in size
In short: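 Human CYP2D6 (5 nM) with 30 uM Luciferin-ME EGE (at Km) in 100 mM KPO4, compound preincubated 10 min, then NADPH regeneration system for 60 min at room temperature. Luciferin read by luminescence; normalized to 1.43 uM quinidine.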

Chain of Glucocorticoid receptor (Homo sapiens) (P04150 whole entry, looked up, the tested form may be a part): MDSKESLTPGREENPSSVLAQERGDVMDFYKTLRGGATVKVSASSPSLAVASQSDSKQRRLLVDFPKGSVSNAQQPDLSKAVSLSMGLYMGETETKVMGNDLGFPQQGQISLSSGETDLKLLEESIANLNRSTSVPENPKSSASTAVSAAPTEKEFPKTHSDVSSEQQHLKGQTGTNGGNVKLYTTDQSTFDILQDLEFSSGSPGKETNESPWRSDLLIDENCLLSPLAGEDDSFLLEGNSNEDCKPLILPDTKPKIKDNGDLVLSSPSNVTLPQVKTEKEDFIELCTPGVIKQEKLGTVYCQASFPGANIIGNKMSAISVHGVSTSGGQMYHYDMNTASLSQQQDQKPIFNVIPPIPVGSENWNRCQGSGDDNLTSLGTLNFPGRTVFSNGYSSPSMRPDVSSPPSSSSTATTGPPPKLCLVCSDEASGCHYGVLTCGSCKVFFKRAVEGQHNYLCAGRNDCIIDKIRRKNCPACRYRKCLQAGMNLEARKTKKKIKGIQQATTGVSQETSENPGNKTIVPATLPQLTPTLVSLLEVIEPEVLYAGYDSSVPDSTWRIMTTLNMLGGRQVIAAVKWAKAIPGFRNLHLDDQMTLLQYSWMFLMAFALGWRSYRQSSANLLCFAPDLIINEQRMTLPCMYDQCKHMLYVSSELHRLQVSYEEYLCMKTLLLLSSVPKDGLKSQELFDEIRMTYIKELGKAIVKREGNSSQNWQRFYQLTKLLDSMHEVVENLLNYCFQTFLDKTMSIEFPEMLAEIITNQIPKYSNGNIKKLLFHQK
Chain of DNA dC->dU-editing enzyme APOBEC-3G (Homo sapiens) (Q9HC16 whole entry, looked up): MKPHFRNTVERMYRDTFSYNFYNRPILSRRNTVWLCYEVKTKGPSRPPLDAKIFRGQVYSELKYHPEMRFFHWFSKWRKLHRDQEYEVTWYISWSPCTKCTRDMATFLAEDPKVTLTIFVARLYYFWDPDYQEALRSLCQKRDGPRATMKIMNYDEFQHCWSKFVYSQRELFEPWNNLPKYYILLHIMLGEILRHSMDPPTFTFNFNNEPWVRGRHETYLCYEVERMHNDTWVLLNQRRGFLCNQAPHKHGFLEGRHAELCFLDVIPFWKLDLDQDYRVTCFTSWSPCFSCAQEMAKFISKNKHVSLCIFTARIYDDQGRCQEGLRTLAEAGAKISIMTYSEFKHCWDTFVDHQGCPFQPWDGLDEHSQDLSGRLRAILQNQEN
Chain of Ubiquitin carboxyl-terminal hydrolase 1 (Homo sapiens) (O94782 whole entry, looked up): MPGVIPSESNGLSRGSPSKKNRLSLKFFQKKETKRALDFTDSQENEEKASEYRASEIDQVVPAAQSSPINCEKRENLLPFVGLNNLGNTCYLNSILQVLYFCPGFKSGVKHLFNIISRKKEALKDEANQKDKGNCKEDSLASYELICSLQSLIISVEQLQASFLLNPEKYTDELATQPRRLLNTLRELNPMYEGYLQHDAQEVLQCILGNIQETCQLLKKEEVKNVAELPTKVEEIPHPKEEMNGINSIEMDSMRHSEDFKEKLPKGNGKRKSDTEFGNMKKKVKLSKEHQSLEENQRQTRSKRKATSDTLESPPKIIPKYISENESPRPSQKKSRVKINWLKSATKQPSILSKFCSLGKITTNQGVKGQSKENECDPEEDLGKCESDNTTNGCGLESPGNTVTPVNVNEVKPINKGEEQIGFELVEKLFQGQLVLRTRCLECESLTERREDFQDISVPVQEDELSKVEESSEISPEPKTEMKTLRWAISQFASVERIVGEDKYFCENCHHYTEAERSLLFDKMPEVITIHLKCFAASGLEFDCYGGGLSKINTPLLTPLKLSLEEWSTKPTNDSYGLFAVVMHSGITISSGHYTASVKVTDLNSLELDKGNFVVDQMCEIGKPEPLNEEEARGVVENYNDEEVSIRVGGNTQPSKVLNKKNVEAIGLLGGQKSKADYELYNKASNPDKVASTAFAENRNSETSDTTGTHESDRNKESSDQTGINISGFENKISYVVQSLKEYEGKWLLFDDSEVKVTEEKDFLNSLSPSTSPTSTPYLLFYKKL
Chain of 3',5'-cyclic-AMP phosphodiesterase 4B (Homo sapiens) (Q07343 whole entry, looked up): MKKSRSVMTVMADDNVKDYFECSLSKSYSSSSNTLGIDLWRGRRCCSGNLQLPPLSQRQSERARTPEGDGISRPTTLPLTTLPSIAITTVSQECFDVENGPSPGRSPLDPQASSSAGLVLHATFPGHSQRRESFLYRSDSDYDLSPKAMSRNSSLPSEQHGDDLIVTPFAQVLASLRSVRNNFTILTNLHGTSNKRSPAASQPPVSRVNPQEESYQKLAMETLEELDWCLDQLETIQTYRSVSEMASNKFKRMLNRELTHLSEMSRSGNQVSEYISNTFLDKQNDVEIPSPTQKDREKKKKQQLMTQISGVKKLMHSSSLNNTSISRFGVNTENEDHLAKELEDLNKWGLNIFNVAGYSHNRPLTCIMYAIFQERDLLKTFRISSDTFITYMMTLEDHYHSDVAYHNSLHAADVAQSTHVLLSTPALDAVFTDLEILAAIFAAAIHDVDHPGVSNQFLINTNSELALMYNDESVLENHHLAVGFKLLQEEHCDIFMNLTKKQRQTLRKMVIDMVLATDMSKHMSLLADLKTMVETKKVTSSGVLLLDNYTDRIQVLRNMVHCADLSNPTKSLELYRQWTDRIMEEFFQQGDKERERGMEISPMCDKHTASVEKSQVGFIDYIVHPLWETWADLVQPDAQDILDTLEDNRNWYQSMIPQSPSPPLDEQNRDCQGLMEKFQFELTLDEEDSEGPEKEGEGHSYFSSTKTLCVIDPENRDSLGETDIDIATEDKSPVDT
Chain of Cytochrome P450 2D6 (Homo sapiens) (P10635 whole entry, looked up): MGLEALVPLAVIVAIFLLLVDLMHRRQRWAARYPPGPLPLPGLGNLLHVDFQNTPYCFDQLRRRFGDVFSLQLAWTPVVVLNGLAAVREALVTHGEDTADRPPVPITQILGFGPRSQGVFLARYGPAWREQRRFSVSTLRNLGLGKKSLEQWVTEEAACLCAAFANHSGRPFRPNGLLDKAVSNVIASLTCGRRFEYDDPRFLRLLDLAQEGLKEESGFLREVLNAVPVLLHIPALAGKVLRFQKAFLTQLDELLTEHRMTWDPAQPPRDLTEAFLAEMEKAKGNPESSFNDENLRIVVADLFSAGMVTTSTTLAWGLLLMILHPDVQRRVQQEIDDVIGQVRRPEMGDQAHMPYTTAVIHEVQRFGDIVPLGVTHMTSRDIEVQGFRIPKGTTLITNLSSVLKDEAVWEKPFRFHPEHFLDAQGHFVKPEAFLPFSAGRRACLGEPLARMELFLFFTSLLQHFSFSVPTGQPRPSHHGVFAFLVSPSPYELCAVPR

O[C@@H]1[C@H](O)[C@H]2[C@@H](O)CCN2C[C@@H]1O
6.33%: max response ([4]; measured here: lipid channel max response)
inactive: Potency [1] > 46 µM | Potency [2] > 46 µM | outcome [3] | activity change, negative = inhibition ([4]; at 57.5 µM (top of the series)) -2.53% | Potency [5] | Potency [6] | Potency [7] | Potency [8] | Potency [9]
7.43%: max response ([4]; measured here: cell count channel max response)

CCCCCCC[n+]1ccc(-c2cc[n+](CCCCCCC)cc2)cc1
active: Potency [11] 7.94 µM
inactive: Potency [2] > 46 µM | Potency [10] | Potency [5] | Potency [6] | Potency [7]
